In PubChem BioAssay:
The source made the active and inactive calls.

How the values were obtained:
[1] = A549 cell viability effects, profiling panel, calcein-AM fluorescence, 48 h, basal (AID 1162); settings: higher = more signal
[2] = adipocyte viability effects, profiling panel, cell-based, 3T3-L1 adipocytes, calcein-AM fluorescence, 48 h, basal (AID 1163); settings: 3T3-L1 adipocytes viability, higher = more signal
[3] = HepG2 cell viability effects, profiling panel, calcein-AM fluorescence, 48 h, basal (AID 1164); settings: higher = more signal
[4] = MM1S cell viability effects, profiling panel, calcein-AM fluorescence, 48 h, basal (AID 1165); settings: higher = more signal;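 also: viability of MM1S multiple myeloma cells under basal unstimulated conditions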
[5] = basal RPMI8226 viability, no added stimulus, profiling panel, cell-based, calcein-AM fluorescence, 48 h, PK04 Diversity Set (AID 1166); settings: RPMI8226 myeloma viability, higher = more signal;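 also: cells grown under basal conditions without added stimulus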
[6] = basal HepG2 mitochondrial membrane potential changes, profiling panel, cell-based, JC-1 fluorescence, 24 h, 100 nL compound (AID 1167); settings: higher = more signal
[7] = basal 3T3-L1 adipocyte mitochondrial potential changes, profiling panel, cell-based, JC-1 fluorescence, 3T3-L1 adipocytes, 24 h, 100 nL compound (AID 1168); settings: JC-1 mitochondrial fluorescence, higher = more signal, called active from +8 up or from −8 down
[8] = basal RPMI8226 mitochondrial membrane potential changes, profiling panel, cell-based, JC-1 fluorescence, 24 h, 100 nL compound (AID 1169); settings: RPMI8226 myeloma, JC-1 mitochondrial potential fluorescence, higher = more signal
[9] = basal MM1S mitochondrial membrane potential changes, profiling panel, cell-based, JC-1 fluorescence, 24 h, 100 nL compound (AID 1170); settings: higher = more signal
[10] = A549 lung cancer cell viability effects, profiling panel, resazurin fluorescence, 24 h, PK04 Diversity Set (AID 1171); settings: higher = more signal, called active from +8 up or from −8 down
Also: test concentration not given here.

| Structure (SMILES) | z-score [1] | z-score [2] | z-score [3] | z-score [4] | z-score [5] | z-score [6] | z-score [7] | z-score [8] | z-score [9] | z-score [10] |
| --- | --- | --- | --- | --- | --- | --- | --- | --- | --- | --- |
| CCOC(=O)C[C@H]1[C@H](OC(=O)c2cc3ccccc3oc2=O)[C@@H](NC(=O)c2ccc3ccccc3c2)c2cc(OCCCO)ccc2N1C(=O)c1ccccc1 | 0.659 | 2.7 | 0.582 | 0.0168 | -0.608 | -1.3 | 0.571 (inactive) | 0.416 | 0.755 | -1.01 (inactive) |
| CCCC[C@H]1OB(O)C[C@H]2C1=C(C)Cn1c(=O)n(-c3ccccc3)c(=O)n12 | 0.673 | 0.465 | 0.173 | -0.337 | -0.108 | 0.546 | 0.299 (inactive) | -0.903 | -0.503 | 0.0548 (inactive) |
| COc1cc2c(cc1O)C(c1ccc(CN3CCCC3)cc1)N(Cc1sc3ccccc3c1Cl)CC2 (stereo not given) | -0.42 | -0.0706 | -1.5 | -1.89 | -1.24 | -0.535 | -0.506 (inactive) | -0.105 | -0.774 | 0.835 (inactive) |
| CC(C)N1C(=O)c2ccccc2[C@](C)(C(=O)NC2CC2)[C@@H]1c1ccc(CO)cc1 | -0.778 | -0.415 | 0.176 | 0.0418 | 0.27 | 1.57 | 0.343 (inactive) | 0.747 | -0.847 | 0.688 (inactive) |
| COC(=O)[C@@]1(Cc2ccc(F)cc2)[C@H]2c3cc(C(=O)N(C)C)n(CCc4c[nH]c5ccc(OC)cc45)c3C[C@H]2CN1C(=O)c1ccccc1 | -0.906 | 0.813 | -0.885 | -0.64 | -1.79 | 0.922 | -0.939 (inactive) | -0.262 | -1.82 | -0.752 (inactive) |
| C=CCN1C(=O)[C@@]2(O[C@@H](CCO)[C@H]([Si](C)(C)c3ccc(OC)cc3)[C@H]2C)c2cc(NC(C)=O)ccc21 | 0.103 | -0.213 | -0.411 | -1.36 | -1.56 | -0.96 | -0.296 (inactive) | -0.484 | -0.722 | -1.17 (inactive) |
| NC(=O)NCC#Cc1ccc2c(c1)[C@]1(C(=O)N2)[C@H](c2ccccc2OCCO)N2[C@H](c3ccccc3)[C@H](c3ccccc3)OC(=O)[C@H]2[C@@H]1C(=O)N1CCCCCCC1 | -0.169 | 0.73 | 0.231 | -0.0358 | 0.236 | -0.978 | 0.303 (inactive) | -0.498 | 0.143 | 0.414 (inactive) |
| CC(C)C(O)C1C=CC2C(=O)N(C)C(=O)C2N1N1CCCCC1 (stereo not given) | 0.553 | -0.0255 | -0.306 | -0.602 | -1.34 | -0.778 | -0.307 (inactive) | 0.643 | -0.189 | -0.153 (inactive) |
| CCCNC(=O)[C@@]1(C)c2ccccc2C(=O)N(Cc2ccc(OC(F)(F)F)cc2)[C@H]1c1ccc(CO)cc1 | 0.951 | -0.105 | 1.28 | 0.328 | -0.0542 | 3.34 | 0.45 (inactive) | -0.244 | -0.949 | -0.658 (inactive) |
| CN1C(=O)C2C(C1=O)C1C=C(c3ccc(CO)cc3)C2C(C2CC2)N1Cc1sc2ccccc2c1Cl (stereo not given) | -0.245 | 0.612 | 1.79 | -3.2 | -4.33 | 2.19 | 0.46 (inactive) | -0.957 | -2.05 | -2.15 (inactive) |
| COCCOC(=O)N1C(=O)[C@@]2(c3cc(C#CC4(O)CCCCCC4)ccc31)[C@H](c1ccc(O)cc1)N1[C@H](c3ccccc3)[C@H](c3ccccc3)OC(=O)[C@H]1[C@@H]2C(=O)N1CCc2cc(OC)c(OC)cc2C1 | -0.742 | 0.0633 | -0.592 | -0.435 | -0.165 | -0.206 | -0.947 (inactive) | 0.83 | -0.494 | 1.65 (inactive) |
| Cc1ccc(S[C@]2(C(=O)NCC(C)C)CC(=O)N(Cc3ccccc3)[C@@H]2c2ccc(CO)cc2)cc1 | 0.204 | 0.38 | -0.056 | -1.32 | -0.152 | -0.135 | -0.239 (inactive) | 0.205 | 0.435 | 1.23 (inactive) |
| C=CCC(OC(C)=O)[C@@H]1[C@@H](N(Cc2ccc(-c3cccc(C(F)(F)F)c3)o2)C(=O)c2ccc(C)cc2)c2cc(OCCCO)ccc2N1C(=O)c1ccc2ccccc2n1 (stereo not given in full) | 1.03 | 0.27 | 1.91 | -0.0472 | -0.526 | 2.67 | -0.351 (inactive) | 0.962 | -0.165 | 0.16 (inactive) |
| CC(=O)NCCCC[C@@H]1NC(=O)[C@@H]2C[C@H](C(=O)NCc3ccc(F)cc3)[C@H](c3ccc(O)cc3)N2C1=O | -0.484 | 0.347 | -0.797 | -1.18 | -0.556 | 1.28 | 0.58 (inactive) | 0.0286 | 0.28 | 0.361 (inactive) |
| C[N+](C)(C)CCCC[C@@H]1NC(=O)[C@H]2C[C@@H](C(=O)O)[C@@H](c3cccc(OCCO)c3)N2C1=O | 0.244 | -0.552 | 0.438 | 0.797 | 0.91 | 2.37 | -0.448 (inactive) | -0.741 | -0.631 | -0.141 (inactive) |
| CC1(C)C(=O)C(c2ccccc2)=C2CN3C(=O)N(CCc4ccccc4)C(=O)C3(Cc3ccccc3)C=C21 (stereo not given) | -0.739 | -0.295 | 0.54 | -0.0119 | 0.0826 | 0.000299 | -0.385 (inactive) | -0.871 | -1.52 | 0.199 (inactive) |
| COCCn1c(C(=O)N(C)C)cc2c1C[C@H]1CN(C(=O)c3ccccc3)[C@@](Cc3ccc(F)cc3)(C(=O)OC)[C@@H]21 | 0.428 | -0.687 | 0.684 | -0.259 | -0.362 | 0.938 | -0.499 (inactive) | 0.172 | -0.929 | -0.774 (inactive) |
| COCCCNC(=O)[C@@]1(Cc2ccccc2I)c2ccccc2C(=O)N(Cc2ccccc2)[C@H]1c1ccc(CO)cc1 | 0.954 | 0.387 | 0.828 | -0.657 | -1.25 | 1.71 | -0.432 (inactive) | -0.136 | 0.651 | 1.67 (inactive) |
| C=CCN1Cc2ccccc2C[C@@]2(COC(c3ccc(OCCCO)cc3)=N2)C1=O | 0.386 | 0.72 | 0.741 | -3.59 | -2.52 | 1.32 | 0.94 (inactive) | -0.988 | -2.19 | -1.56 (inactive) |
| O=C1[C@H]2C=C(Br)[C@H](C[C@@H]2OCCOCCO)[C@@]12CO2 | -0.43 | -0.577 | -0.96 | -0.368 | -0.674 | -1.33 | -0.454 (inactive) | 0.406 | -0.137 | -0.274 (inactive) |
| [N-]=[N+]=NCc1ccccc1C[C@]1(C(=O)N2CCOCC2)N=C(c2ccc(OCCCO)cc2)O[C@H]1c1ccccc1 | -0.55 | -0.0649 | -1.56 | -2.06 | -4.4 | -0.155 | -0.296 (inactive) | -1.16 | -2.08 | -0.832 (inactive) |
| COCCOC(=O)N1C(=O)[C@@]2(c3cc(C#Cc4ccc(OC)cc4)ccc31)[C@H](c1ccc(O)cc1)N1[C@H](c3ccccc3)[C@H](c3ccccc3)OC(=O)[C@H]1[C@@H]2C(=O)N1CCN(c2ncccn2)CC1 | -0.514 | 0.546 | -0.0225 | -0.305 | -1.12 | -0.445 | 2.33 (inactive) | -0.525 | -0.339 | 0.484 (inactive) |
| O=C1C2C=CC(C(O)c3ccc(B(O)O)cc3)N(Nc3ccc([N+](=O)[O-])cc3)C2C(=O)N1c1ccccc1 (stereo not given) | -2.05 | -0.167 | -5.4 | 0.0297 | -4.09 | -1.66 | 3.71 (inactive) | -0.213 | -1.22 | 0.0312 (inactive) |
| [N-]=[N+]=NCc1ccccc1C[C@]1(C(=O)NCC(O)CO)COC(c2ccc(OCCCO)cc2)=N1 (stereo not given in full) | -0.226 | -0.314 | 0.0226 | -1.02 | -1.29 | -0.727 | -0.491 (inactive) | -1.26 | -0.714 | 2.56 (inactive) |
| C=C(COC)/C(=C/C[C@H](OC(C)=O)c1ccccc1OCCO)c1cnc2ccccc2c1 | 0.406 | -0.309 | -0.738 | -2.08 | -1.32 | 1.4 | -1.34 (inactive) | -0.439 | -0.62 | -0.0424 (inactive) |
| O=C1OCCC=C[C@H]2OC34C=CCN(CCN5CCOCC5)C(=O)[C@H]3N(CCO)C(=O)[C@@H]4C12 (stereo not given in full) | -0.53 | -0.246 | -0.209 | 0.471 | -0.253 | -0.659 | -0.293 (inactive) | -0.578 | -0.47 | -0.948 (inactive) |
| C=C(/C(=C/C[C@@H](OC(=O)c1ccncc1)c1ccc(CO)o1)c1cc(C(=O)OC)ccc1OC)C(C)C | 0.621 | -0.619 | 0.486 | -2.99 | -2.18 | 0.654 | -0.369 (inactive) | -0.688 | -1.97 | -0.0675 (inactive) |
| COc1ccc(C#Cc2ccc3c(c2)[C@]2(C(=O)N3)[C@H](C(=O)N3CCc4cc(OC)c(OC)cc4C3)[C@H]3C(=O)O[C@H](c4ccccc4)[C@H](c4ccccc4)N3[C@@H]2c2ccc(OCCO)cc2)cc1 | 1.04 | 0.386 | 0.515 | -0.73 | 0.223 | -0.233 | 2.37 (inactive) | -0.513 | -1.5 | 0.185 (inactive) |
| CC(C)(C)OC(=O)CC[C@@]1(C(=O)N2CCOCC2)N=C(c2ccc(OCCCO)cc2)O[C@@H]1c1ccccc1N=[N+]=[N-] | 0.962 | 0.122 | 0.169 | -0.49 | 0.338 | 2.09 | 5.5 (inactive) | -0.499 | -1.03 | 0.716 (inactive) |
